PLAP activator: activates human placental alkaline phosphatase; P05187; purified PLAP enzyme, luminescent substrate read-out; hits give high values; activation fold at 20 µM; 1.2% of 96,000 active; AID 696; in the data active = activation fold above about 2
CD11b adhes enh: increases human CD11b/CD18 adhesion to fibrinogen | P05107+P11215 | K562 CD11b/CD18 adhesion to fibrinogen, ATPlite luminescence | activation, % at 10 µM | 0.07% of 93,000 active | AID 1499;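 active = 10 µM primary screen giving 50% or more activity, confirmed by 40% or more on retest at that dose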
Mac1 fbg inh: inhibitors of human CD11b/CD18 binding to fibrinogen | P05107+P11215 | K562 CD11b/CD18 adhesion to fibrinogen, ATPlite luminescence; Mn2+ added to activate the integrin | inhibition, % at 10 µM | 0.54% of 93,000 active;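 active = primary inhibition of 50% or more at 10 µM, then 40% or more on retest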
HePTP inh: blocks human HePTP tyrosine phosphatase; 0.64% of 110,000 active; inhibition, % at 20 µM; recombinant HePTP phosphatase activity, OD absorbance; P35236; in the data active = inhibition above about 50%;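 note: plate controls were vehicle for no effect and reference inhibitor for full effect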
Target sequence (P35236 whole entry, looked up): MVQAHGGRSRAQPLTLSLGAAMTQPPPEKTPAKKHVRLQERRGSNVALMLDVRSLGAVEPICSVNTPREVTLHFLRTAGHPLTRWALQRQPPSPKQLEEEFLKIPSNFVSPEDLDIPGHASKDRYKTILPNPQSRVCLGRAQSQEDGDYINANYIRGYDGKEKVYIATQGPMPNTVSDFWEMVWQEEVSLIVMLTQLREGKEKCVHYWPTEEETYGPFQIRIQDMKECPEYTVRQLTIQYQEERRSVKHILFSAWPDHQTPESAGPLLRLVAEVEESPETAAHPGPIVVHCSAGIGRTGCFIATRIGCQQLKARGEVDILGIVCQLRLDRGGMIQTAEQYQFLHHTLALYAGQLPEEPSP
* marks the source's active call; other numbers are inactive results; x = not tested or not shown. A selection: hits, their analogues and other compounds. The true share with any hit is near 1.5%.

SMILES | PLAP activator | CD11b adhes enh | Mac1 fbg inh | HePTP inh
O=[N+]([O-])c1cc(-c2nnc(-c3ccc(Br)o3)o2)ccc1Cl | x | x | x | 8
COC(=O)c1c(NC(=S)Nc2ccc(F)cc2[N+](=O)[O-])sc2c1CCCCC2 | x | -5 | 86* | x
O=C(Nc1cccc(Cl)c1)c1cccc(NC(=S)Nc2ccccc2)c1 | x | x | x | 8
COc1ccc(C(=O)CSc2ncn[nH]2)cc1OC | 2.1* | 2 | -6 | -2
O=c1[nH]cnc2scc(C3COc4ccccc4O3)c12 (centres undefined) | 2.1* | -4 | -8 | 6
Cc1cccc(C)c1NC(=S)NNc1ncc(C(F)(F)F)cc1Cl | 2.1* | -2 | 3 | x
COc1cc2nc(NCC3CCCO3)n3nc(-c4cccnc4)nc3c2cc1OC (centres undefined) | 2* | 2 | 33 | -9
CC(=O)Nc1ccc(NS(=O)(=O)c2ccc(F)cc2)cc1 | x | x | x | 0
O=C(O)c1ccc(/C=N/Nc2nncc(=O)[nH]2)cc1 | x | x | x | 6
Cc1cc(NC(=O)c2cc(-c3cccnc3)nc3c(C)c(C)ccc23)no1 | 1.1 | 27 | -2 | -7
CC1CCCC(C)N1C(=O)CCN1C(=O)c2ccccc2C1=O (centres undefined) | x | x | x | -16
CCC1CCC/C1=N\NC(=O)c1cc(C)[nH]n1 (centres undefined) | 2.3* | -2 | -4 | x
COc1ccc(NC(=S)NNC(=O)OC(C)(C)C)cc1OC | 2.5* | -4 | 2 | x
C=CC[n+]1c(-c2ccc(OCC)cc2)csc1NNC(=O)Nc1ccccc1 | 1.1 | -8 | 86* | x
O=C(O)c1cc(-c2ccc(/C=N/n3cnnc3)o2)ccc1O | x | x | x | 103*
CCC(CC)NC(=O)CCc1nc2ccccc2c(=O)[nH]1 | 0.8 | -1 | -5 | x
N#Cc1c(NC(=O)CSc2nnc(-c3ccccc3)o2)sc2c1CCCC2 | 0.9 | -3 | -9 | x
Cc1cc(N2CCN(c3cccc(C(F)(F)F)c3)CC2)n2ncnc2n1 | 1 | -3 | -7 | -1
COc1ccc(-c2[nH]ncc2-c2ccc(Cl)cc2)c(O)c1 | 2* | 2 | 33 | 0
Cc1ccccc1-c1nc(CN2CCC(C(=O)NCCC3=CCCCC3)CC2)c(C)o1 | 2.3* | 0 | 15 | -1
Cn1nc(-c2ccc(Cl)cc2)c2cc(C(=O)N3CCN(c4ccccn4)CC3)sc21 | 1.6 | 5 | 62* | -3
C=CCOCC(O)CS(=O)Cc1ccccc1 (centres undefined) | x | x | x | -6
c1ccc(-n2ncc3c(N4CCCCC4)ncnc32)cc1 | 1.6 | -6 | 59* | 5
Cc1cc(C(F)(F)F)nn1CC(=O)NNC(=S)NCC(C)C | 2.6* | -1 | -1 | x
Nc1nonc1/C(=N\OC(=O)Nc1ccccc1)N1CCOCC1 | x | x | x | 5
SMILES | PLAP activator | CD11b adhes enh | Mac1 fbg inh | HePTP inh
COc1ccc(OC)c(C2NC(=O)NC(C)=C2C(=O)OCc2ccc3c(c2)OCO3)c1 (centres undefined) | x | x | x | -10
N#CC(c1ccc(Cl)cc1)c1ccc2c(C(F)(F)F)cc(C(F)(F)F)nc2n1 (centres undefined) | 1.2 | -8 | 88* | x
Cc1ccc(-c2cc(C(=O)N/N=C\c3cnn(C)c3C)c3ccccc3n2)cc1C | 2* | -6 | 20 | x
CCCNC(=O)CCC(NS(=O)(=O)c1ccc(C)cc1)C(=O)NCCC (centres undefined) | 0.9 | 8 | -18 | 14
COc1ccc(Cl)cc1N(CC(=O)NCc1ccco1)S(=O)(=O)c1ccc(C)c([N+](=O)[O-])c1 | x | x | x | -2
CCOC(=O)Oc1ccc2c(=O)c(Oc3cccc(C)c3)coc2c1 | 1 | x | x | x
O=C(c1ccc([N+](=O)[O-])cc1)n1c2c(c3ccccc31)CCCC2 | x | x | x | 104*
COc1ccc(C(=O)CSc2ncn[nH]2)cc1 | x | x | x | 0
Cc1ccc(NCc2nnc(SCC(=O)NCc3ccco3)n2CC2CCCO2)cc1Cl (centres undefined) | 1.6 | 4 | -14 | -6
COc1ccc(OC)c(-c2cc(C(=O)Nc3sc4c(c3C#N)CCC(C)C4)c3ccccc3n2)c1 (centres undefined) | 1 | 93* | -10 | x
CCCNC(=O)CCC(=O)Nc1ncc(-c2ccc(C)cc2)n1C | 2.2* | -1 | -8 | -4
O=C1/C(=C\c2ccc(-c3cccc([N+](=O)[O-])c3)o2)SC(=S)N1CCc1ccccc1 | x | x | x | 15
O=C(O)c1cc(-c2ccccc2Cl)nc2ccccc12 | x | x | x | 3
COc1ccc(-c2cc(-c3c(O)c(OC)c4occc4c3OC)[nH]n2)cc1 | 2.3* | -3 | 13 | x
CCOC(=O)c1[nH]c2ccc(Br)cc2c1NC(=O)CCN1CCC(C)CC1 | 1.7 | 4 | -12 | x
COc1ccc(C(=O)Nc2ccc(Br)c(Cl)c2)cc1 | x | x | x | 5
CCCOc1ccc(C2C(C(=O)OC)=CN(CCOC)C=C2C(=O)OC)cc1 | 2.1* | x | x | 4
COc1ccc(CC(=O)Nc2ccc(O)c(-c3nc4cc(Cl)ccc4o3)c2)cc1OC | x | x | x | -6
S=c1[nH]nc2c3c4c(sc3n3c(=S)[nH]nc3n12)CCC4 | x | x | x | 101*
